High-throughput results as filed in PubChem BioAssay.
PI5P4K alpha inh = qHTS for Inhibitors of phosphatidylinositol 5-phosphate 4-kinase (PI5P4K); Phosphatidylinositol 5-phosphate 4-kinase type-2 alpha (Homo sapiens), P48426; PI5P4Kalpha enzyme, ADP-Glo luminescence, 60 min; stronger effect = lower value; max response, %; 1.2% of 330,000 active; active = max response of -50% or lower; inconclusive = between -30% and -50%; inactive = -30% or higher; note: value at the top dose of about 77 µM; % is set by controls: 0 for no effect and ±100 for the full control effect
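Single end-point luminescence (ADP-Glo) quantified ADP from PI5P4Kalpha turnover; ATP 5 microM final, 1 h at RT, 0.1% CHAPS and 0.28 mM EGTA in HEPES pH 7.4.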
12-LOX inh = Primary qHTS assay for inhibitors of human arachidonate 12S-lipoxygenase (ALOX12): Round 2 | Polyunsaturated fatty acid lipoxygenase ALOX12 (Homo sapiens), P18054 | purified 12hLO, xylenol orange hydroperoxide absorbance | Potency, µM (top dose mostly 108 µM), for the others: top-dose activity change, negative = inhibition, usual class: inhibitors | 1.1% of 580,000 active; note: potency is the fitted concentration of half-maximal effect; % is set by controls: 0 for no effect and ±100 for the full control effect
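Hydroperoxide product was detected by ferrous iron/xylenol orange as the 573 to 405 nm absorbance ratio. Arachidonic acid at 40 uM (final) was turned over for 30 min at room temperature by 150 nM human 12hLO, pH 7.0 Hepes buffer, after 15 min compound preincubation.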
POLB inh = qHTS Assay for Inhibitors of DNA Polymerase Beta. P06746. Pol beta primer extension/strand displacement, fluorescence kinetic. Potency, µM (highest dose often 114 µM), without a hit: at the highest dose activity change, negative = inhibition, usual class: inhibitors. 1.3% of 340,000 active. AID 485314, 2010; note: potency is the fitted concentration of half-maximal effect; % is set by controls: 0 for no effect and ±100 for the full control effect
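Human Pol beta at 10 nM; strand-displacement substrate 50 nM final. Compound exposure 15 min at room temperature before start, reaction 10 min at room temperature.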
Pol kappa inh = qHTS for Inhibitors of Polymerase Kappa. purified Pol kappa, fluorescent DNA synthesis assay, 10 min. Potency, µM (doses to about 107 µM), inactives show top-dose activity, negative = inhibition, usual class: inhibitors. DNA polymerase kappa (Homo sapiens), Q9UBT6. 0.53% of 400,000 active; note: potency is the fitted concentration of half-maximal effect; % is set by controls: 0 for no effect and ±100 for the full control effect
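Kinetic fluorescence screen: compound preincubated 15 min RT with 10 nM enzyme; 50 nM substrate (final) initiates; reads at 0/10 min.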
Pol eta inh = qHTS for Inhibitors of Polymerase Eta | DNA polymerase eta (Homo sapiens), Q9Y253 | recombinant Pol eta, fluorescent DNA replication assay | Potency, µM (titrated, usually from 114 µM), inactives show at the highest dose activity change, negative = inhibition, actives largely listed as inhibitors | 1.2% of 390,000 active | AID 588591, 2011; note: potency is the fitted concentration of half-maximal effect; % is set by controls: 0 for no effect and ±100 for the full control effect
Target sequence (Q9Y253 whole entry, looked up): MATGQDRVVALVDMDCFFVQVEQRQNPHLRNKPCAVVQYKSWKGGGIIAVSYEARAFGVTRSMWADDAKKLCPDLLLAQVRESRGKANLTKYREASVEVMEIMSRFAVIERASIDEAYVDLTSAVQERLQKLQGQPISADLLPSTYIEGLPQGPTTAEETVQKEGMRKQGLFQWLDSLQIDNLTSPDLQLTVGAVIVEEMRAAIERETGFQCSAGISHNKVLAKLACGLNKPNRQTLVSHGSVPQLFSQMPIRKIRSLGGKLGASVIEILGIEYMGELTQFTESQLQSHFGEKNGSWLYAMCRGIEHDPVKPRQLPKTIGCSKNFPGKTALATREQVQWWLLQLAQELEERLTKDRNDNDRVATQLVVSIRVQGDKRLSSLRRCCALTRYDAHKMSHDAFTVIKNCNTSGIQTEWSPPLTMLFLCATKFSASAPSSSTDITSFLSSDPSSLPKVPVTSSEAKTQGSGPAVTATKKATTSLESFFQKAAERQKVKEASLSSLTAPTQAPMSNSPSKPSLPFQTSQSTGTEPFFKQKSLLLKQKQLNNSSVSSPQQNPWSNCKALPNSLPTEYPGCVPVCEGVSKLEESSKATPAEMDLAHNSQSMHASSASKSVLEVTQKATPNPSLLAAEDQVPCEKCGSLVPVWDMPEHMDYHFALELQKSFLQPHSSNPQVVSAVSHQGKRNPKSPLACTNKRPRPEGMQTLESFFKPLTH
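Fluorescent replication assay: 50 nM final substrate added after a 15 min room-temperature compound preincubation with 10 nM enzyme. Signal taken at 0 min and again at 10 min.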
Pol iota inh = qHTS for Inhibitors of Polymerase Iota. DNA polymerase iota (Homo sapiens), Q9UNA4. Pol iota fluorescent replication assay, 10 min. Potency, µM (highest dose often 115 µM), without a hit: at the highest dose activity, negative = inhibition, actives largely listed as inhibitors. 1% of 390,000 active. AID 588590, 2011; note: potency is the fitted concentration of half-maximal effect
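Fluorescent replication assay read twice, at 0 min and 10 min after adding 50 nM (final) substrate. Enzyme (10 nM) and compounds were first incubated 15 min at room temperature; enzyme-free buffer wells were negative controls.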
An asterisk follows results filed as active; ? = inconclusive; nt = no result shown; ! = a repeat was not active; [ ] = another dose, or the depositor's remark. Sampled rows, rich in hits. Any-hit rate of the full collection: about 2.9%. Unless noted, calls come from the whole dose curve; as a rule, active = well fitted inhibition curve with a large enough effect; inconclusive = small, poorly fitted or top-dose-only effect, or another doubt; inactive = no such curve, though single readings can be large or run the other way.

SMILES	PI5P4K alpha inh	12-LOX inh	POLB inh	Pol kappa inh	Pol eta inh	Pol iota inh
O=C(Nc1ccc(F)c(C(F)(F)F)c1)c1ccccc1-c1ccccc1	nt	-60.3%	nt	nt	nt	nt
Cc1ccc(NC(=O)c2nc3ccccc3nc2N2CCOCC2)cc1F	nt	-10.8%	nt	nt	nt	nt
O=C1S/C(=C\c2ccc(N3CCOCC3)o2)C(=O)N1Cc1ccc(F)cc1	nt	nt	11.0%	-11.0%	-10.7%	?
CCc1ccc(OCC(=O)NNC(=O)c2ccc(NC(=O)C3CC3)cc2)cc1	-0.2	nt	31.6µM*	-8.2%	?	79.4µM*
COc1cccc(-n2c(C)nc3c(cnn3-c3ccc(C)cc3)c2=O)c1	-7.7	-26.0%	-1.0%	-7.8%	8.0%	3.3%
Cc1ccccc1N1CCN(C(=O)c2ccc(Cn3ccn4nc5c(c4c3=O)CCCC5)cc2)CC1	nt	-2.3%	nt	nt	nt	nt
CN(Cc1ccsc1)C(=O)c1ccsc1	nt	-18.3%	nt	nt	nt	nt
Cc1noc2c(NCc3ccncc3)cc(-c3cccc(C(F)(F)F)c3)nc12	nt	-19.1%[176 µM]	nt	nt	nt	nt
O=C(C1COc2cc(S(=O)(=O)NCc3ccc4c(c3)OCO4)ccc2O1)N1CCCCC1 (centres undefined)	nt	12.6%	nt	nt	nt	nt
CCOc1ccc2nc(NC3=NC(CC(=O)O)C(=O)N3)nc(C)c2c1 (centres undefined)	nt	15.1%	nt	nt	nt	nt
C#CCOCCOCCOCCNc1nc(N2CCN(C(=O)[C@H](Cc3cc4ccccc4[nH]3)n3cc([C@@H](N)CC(C)C)nn3)CC2)nc(N2CCN(C(=O)[C@H](Cc3cc4ccccc4[nH]3)n3cc([C@@H](N)CC(C)C)nn3)CC2)n1	?	nt	28.2µM*	-2.8%	-3.1%	?
Cc1ccc(C)c(NC(=O)c2nc3ccccc3nc2N2CCOCC2)c1	nt	-4.3%	nt	nt	nt	nt
COC(=O)N1CCc2c(sc(NC(=O)C3COc4ccccc4O3)c2C(N)=O)C1 (centres undefined)	-27.0	17.8µM*	nt	-17.9%	?	42.3%
Cc1c(N)cc(S(=O)(=O)O)cc1NC(=O)c1cccc([N+](=O)[O-])c1	0.3	?	nt	-21.7%	28.2µM*	?
CN(CC(=O)NC(C)(C)C)c1nc2ccccc2o1	nt	-1.8%	nt	nt	nt	nt
O=C(O)CN1C(=O)N/C(=C\c2cccn2-c2ccc(P(=O)(O)O)cc2)C1=O	nt	?	nt	-10.0%	2.3%	?
O=C(NC1CCCCCC1)c1ccc2c(c1)CC(=O)N2Cc1ccc(F)cc1	nt	-16.3%	nt	nt	nt	nt
O=c1c(S(=O)(=O)c2ccc(Cl)cc2)cn(Cc2ccc(F)cc2)c2ccc(F)cc12	nt	-2.4%	6.8%	?	-21.4%	79.4µM*
O=C(Nc1nc2c(s1)CCCC2)c1ccc(Br)s1	nt	?	-1.1%	-6.3%	-8.7%	79.4µM*
CCCCn1c(C)c(C)c(-c2nc3ccccc3[nH]2)c1NC(=O)C(C)C	nt	-9.0%	nt	nt	nt	nt
COc1ccc(-c2nc3ccccc3c(=O)n2N)cc1	0.9	0.0%	56.2µM*	-11.7%	9.0%	19.5%
Cc1ccc2c(Cl)c(Cc3ccccc3)c(=S)[nH]c2n1	-6.5	31.6µM*	nt	-15.9%	-8.8%	-1.9%
COc1ccc(C(=O)/C=C/c2ccc(-c3ccc(OC)cc3)o2)cc1	nt	0.316µM*	nt	nt	nt	nt
CCN(CC)c1ccc(/C=N/N2CC(=O)NC2=S)cc1	-20.3	3.55µM*	nt	-8.4%	-6.0%	-17.3%
COc1ccc(/C=C(\C#N)c2nc(-c3ccc(Cl)c(Cl)c3)cs2)cc1OC	nt	-11.9%	14.2%	-6.7%	1.3%	-14.7%
SMILES	PI5P4K alpha inh	12-LOX inh	POLB inh	Pol kappa inh	Pol eta inh	Pol iota inh
CCn1cc(S(=O)(=O)N2CCCC(Cc3noc(-c4cnccn4)n3)C2)cn1 (centres undefined)	nt	15.6%	nt	nt	nt	nt
O=c1cc(O)c2c(=O)n(-c3ccccc3)c3ccccc3c2o1	-6.8	0.0%	22.4µM*	-25.7%	?	5.5%
CCn1c(SCC(=O)N/N=C/C=C/c2ccco2)nnc1-c1ccc(OC)cc1	1.2	?	25.1µM*	-9.9%	-6.3%	-10.3%
CCOC(=O)c1ccc(N2C(=O)c3cccc4c(C(=O)O)ccc(c34)C2=O)cc1	-1.0	15.8µM*	14.9%	-8.4%	-5.9%	-6.0%
COc1cc(/C=C2\SC(=Nc3cccnc3)NC2=O)cc(OC)c1OC	-89.1*	138.3%	23.0%	-4.3%	?	60.1%
Cc1ccc(-c2ccc(/C=C/C(=O)c3ccccc3)o2)cc1	-3.7	3.55µM*	1.2%	-0.9%	-11.8%	12.2%
Cc1ccc(CC(=O)Nc2ccc(N(C)C)cc2)cc1	nt	20µM*	nt	nt	nt	nt
CCc1c(-c2ccccc2)ncn1Cc1cccc(-c2ccccc2)c1	-10.9	?	nt	nt	nt	nt
O=C(NCc1ccc2c(c1)OCO2)c1cc2c(s1)CSC2	-50.4*	1.3%[57.4 µM]	?	?	?	-21.1%
Cc1ccc(/C=C/C(=O)NC2CCCCCCC2)o1	-55.2*	-19.3%	0.7%	-14.9%	-10.3%	?
CN(CC(=O)NCC(F)(F)F)Cc1ccccc1	nt	1.6%	nt	nt	nt	nt
C#CCOCCOCCOCCNc1nc(N2CCN(C(=O)[C@H](Cc3ccc(O)cc3)n3cc([C@@H](N)C(C)CC)nn3)CC2)nc(N2CCN(C(=O)[C@H](Cc3cc4ccccc4[nH]3)n3cc([C@@H](N)CC(C)C)nn3)CC2)n1 (some centres undefined)	?	?	28.2µM*	2.7%	-9.5%	79.4µM*
C=CCc1cccc(CNc2nc3ccccc3n2CCN2CCOCC2)c1O	nt	20.4%	-26.1%	-12.1%	-1.3%	15.3%
N#CCC(N)=C(C#N)C#N	-75.5*	-14.1%	29.1%	-3.4%	5.8%	-19.3%
CCC(C)NC(=O)c1cc2cc3ccc(OC)cc3nc2s1 (centres undefined)	nt	0.0%	50.1µM*	?	?	-15.1%
N[C@@H](Cc1cc(I)c(Oc2ccc(O)c(I)c2)c(I)c1)C(=O)O	-82.5*!	?	20µM*!	?	31.6µM*!	50.1µM*!
Fc1ccc(NC(=S)N/N=C/c2cccc(Br)c2)c(F)c1	8.6	-20.4%	5.2%	-1.3%	-16.2%	19.9%
O=C(NC(=S)Nc1ccc(S(=O)(=O)Nc2nccs2)cc1)c1ccc(F)c(F)c1	-11.7	10µM*	22.5%	-12.2%	-7.2%	16.7%
O=c1c(-c2ccccc2)c1-c1ccccc1	nt	-27.9%[22.9 µM]	-0.8%	0.4%[60.1 µM]	nt	nt
CCCC(=O)Nc1c(-c2cccc3ccccc23)c(=O)c2ccccc2n1C	nt	24.5%	nt	nt	nt	nt
